Assay outcomes from PubChem BioAssay.
An excerpt weighted towards active compounds, which were near 7.5% of everything screened.
SMN2 splice up: enhancers of SMN2 splice variant expression; HEK293 SMN2-luciferase splicing reporter, luminescence, 30-36 h; Potency, µM (doses to about 46.1 µM), for inactives: at the top dose activity change, positive = activation, hits mostly activators; 210,000 compounds, 2.8% hits; AID 1458; further: % of control where 0% means no effect; nearly all actives have a fitted effect of over 55% in size
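HEK293 cells carry an SMN2 minigene-luciferase reporter in which exon 7 inclusion puts luciferase in frame. Cells were seeded at 2000 cells/well, attached for 10-12 hours, then exposed to compounds for 30-36 hours at 37C before ONE-Glo luminescence.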
Rab9 promoter act: activators of Rab9 promoter; Huh7 Rab9 promoter-luciferase reporter, luminescence, 24 h; Potency, µM (titrated, usually from 9.22 µM), for the others: top-dose activation, negative = inhibition, actives largely listed as activators; 320,000 compounds, 2.8% hits; AID 485297; further: % of control where 0% means no effect; nearly all actives have a fitted effect of over 60% in size
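Steps: seed 1500 Huh7 Rab9-luc cells per well, rest 2 h at 37 °C; add compound in DMSO; incubate 24 h; add luciferase reagent, 10 min ambient; read luminescence.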
FLuc counter: counter-screen for miR-21 project: firefly luciferase inhibitors or activators. Potency, µM (top dose mostly 57.5 µM), for inactives: at the highest dose activity change, negative = inhibition, most hits filed as inhibitors. AID 588342. purified FLuc, Km substrates, luminescence inhibition. 360,000 compounds, 6.9% hits. P08659;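 further: plate controls were vehicle for no effect and reference inhibitor for full effect; nearly all actives have a fitted effect of over 55% in size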
Target sequence (P08659 whole entry, looked up): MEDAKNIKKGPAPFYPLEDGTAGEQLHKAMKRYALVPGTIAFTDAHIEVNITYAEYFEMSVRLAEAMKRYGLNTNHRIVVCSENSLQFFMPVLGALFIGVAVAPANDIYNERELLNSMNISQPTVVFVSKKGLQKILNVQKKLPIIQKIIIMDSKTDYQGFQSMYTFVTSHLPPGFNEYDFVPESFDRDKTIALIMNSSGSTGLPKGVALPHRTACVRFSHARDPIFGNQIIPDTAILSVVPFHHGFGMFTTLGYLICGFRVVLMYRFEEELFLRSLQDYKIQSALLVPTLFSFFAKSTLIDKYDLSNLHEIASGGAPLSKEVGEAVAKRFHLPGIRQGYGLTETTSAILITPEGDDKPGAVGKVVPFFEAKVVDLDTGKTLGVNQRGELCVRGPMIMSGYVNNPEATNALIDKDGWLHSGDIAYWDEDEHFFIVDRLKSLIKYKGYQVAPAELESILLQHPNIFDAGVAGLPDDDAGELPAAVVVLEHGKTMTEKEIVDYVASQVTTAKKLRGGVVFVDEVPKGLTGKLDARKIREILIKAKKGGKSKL
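Biochemical qHTS of compounds, final roughly 60 µM downward over six points, against 10 nM purified firefly luciferase using Km concentrations of substrates (10 uM D-luciferin, 10 uM ATP) in Tris acetate pH 7.5 buffer; luminescence output.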
NPC1 promoter act: activators of NPC1 promoter; 320,000 compounds, 2.4% hits; Potency, µM (doses to about 9.22 µM), inactives show at the highest dose activation, actives largely listed as activators; Huh7 NPC1 promoter luciferase reporter, 24 h; further: % of control where 0% means no effect; nearly all actives have a fitted effect of over 60% in size
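Readout is luciferase luminescence, reflecting NPC1 promoter activation in stably transfected Huh7 cells after 24 h compound exposure at 37 °C in reduced-serum medium with 10% FBS.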
KinaseGlo FLuc: counter-screen: inhibitors of Kinase-Glo firefly luciferase; Q27757; Kinase-Glo luciferase, ATP luminescence, 8 min; Potency, µM (top dose mostly 38.3 µM), without a hit: at the highest dose activity change, negative = inhibition, most hits filed as inhibitors; 200,000 compounds, 0.28% hits; further: on the % scale 0 is the no-effect control and ±100 the full control effect; nearly all actives have a fitted effect of over 60% in size
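Compounds were added to a substrate mix at pH 7.2 (50 mM imidazole, 10 uM ATP, within the enzyme's linear range), followed by Kinase-Glo detection reagent; luminescence was measured after 8 minutes at ambient temperature.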
ELG1 genotox: inducers of genotoxicity in HEK293T ELG1-luciferase cells; Potency, µM (top dose mostly 46 µM), inactives show top-dose activity change, positive = activation, hits mostly activators; 330,000 compounds, 1.3% hits; AID 504466; HEK293T ELG1-luciferase reporter, luminescence, 16 h; further: % of control where 0% means no effect; nearly all actives have a fitted effect of over 60% in size
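Step 1: seed 2,000 HEK293T ELG1-luciferase cells per well. Step 2: add compound or DMSO, incubate 16 hr at 37 °C. Step 3: ONE-Glo, 30 min at room temperature, read luminescence.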
* hit, by the source's call; ! = not confirmed by another sample. The call rests on the fitted dose curve; in most records, active means well fitted curve in the direction sought with a large enough effect; inconclusive means small, poorly fitted or top-dose-only effect, or another doubt; inactive means no such curve, though single readings can be large; an effect the other way counts as inactive or inconclusive. Potency means the concentration at half of the fitted maximal effect.

For C/C(=N\Nc1ccccc1C)c1cccnc1 the results were Rab9 promoter act 4%, FLuc counter 17µM*, NPC1 promoter act 2% and ELG1 genotox 11%.
For Nc1c(C(=O)NC2CCCC2)c2nc3ccccc3nc2n1N the results were Rab9 promoter act 6%, FLuc counter 17µM*, NPC1 promoter act 13% and ELG1 genotox 2%.
Screening Cc1cccc(NC(=O)CSCC(=O)N(CCC(C)C)c2c(N)n(Cc3ccccc3)c(=O)[nH]c2=O)c1 returned Rab9 promoter act -6%, FLuc counter 2%, NPC1 promoter act -3% and ELG1 genotox -20%.
For Cc1ccc(O)c(N/C=C/C(=O)c2ccc(F)cc2)c1 the results were Rab9 promoter act -3%, FLuc counter 2.4µM*, NPC1 promoter act 1% and ELG1 genotox 21µM*.
`CCn1nc(NC(=O)C2CCCO2)c2cc3cc(C)ccc3nc21` (stereo unspecified) gave SMN2 splice up inconclusive, Rab9 promoter act inconclusive, FLuc counter 17µM*, NPC1 promoter act 29%, KinaseGlo FLuc 1% and ELG1 genotox 15%.
For Cc1cc(CN(C)Cc2cn(C)nc2-c2ccc(Oc3ccccc3)cc2)on1 the results were Rab9 promoter act -10%, FLuc counter -7%, NPC1 promoter act 2% and ELG1 genotox -9%.
CCc1cccc(C)c1NC(=O)CN1CCN(S(=O)(=O)c2ccc(C(C)(C)C)cc2)CC1 was read as Rab9 promoter act -3%, FLuc counter 1%, NPC1 promoter act -2% and ELG1 genotox 9%.
For Cc1nc(SCC(N)=O)c([N+](=O)[O-])[nH]1 the results were SMN2 splice up 13%, Rab9 promoter act -6%, FLuc counter -2%, NPC1 promoter act -2%, KinaseGlo FLuc 6% and ELG1 genotox -1%.
Nc1nc(-c2ccc(NC(=O)c3ccco3)cc2)cs1 was read as Rab9 promoter act 0.79µM*, FLuc counter 0.67µM*, NPC1 promoter act 0.71µM* and ELG1 genotox inconclusive.
For Clc1ccc(C2=NN=C3COc4ccccc4N3C2)cc1 the results were SMN2 splice up -20%, Rab9 promoter act -3%, FLuc counter -18%, NPC1 promoter act -1%, KinaseGlo FLuc 1% and ELG1 genotox -4%.
COc1ccc(-n2cnc3cc(NCc4ccccn4)ccc32)cc1 was read as SMN2 splice up -8%, Rab9 promoter act 22%, FLuc counter 17µM*, NPC1 promoter act 16%, KinaseGlo FLuc 1% and ELG1 genotox 7%.
CCc1ccc(C(=O)Nc2cccc(-c3nn[nH]n3)c2)s1 was read as Rab9 promoter act 23%, FLuc counter 1.5µM*, NPC1 promoter act 2% and ELG1 genotox 0%.
Screening Cn1ccc2cc3c(cc21)CCN3C(=O)Nc1cccnc1 returned SMN2 splice up inconclusive, Rab9 promoter act 3.2µM*, FLuc counter 6µM*, NPC1 promoter act 3.7µM*, KinaseGlo FLuc -3% and ELG1 genotox inconclusive.
`CCOC(=O)c1cc(-c2ccccc2C)n(CC2CC(c3ccc(OC)cc3)=NO2)n1` (stereo unspecified) gave ELG1 genotox -9%.
Screening Cc1ccccc1OCC(=O)Nn1c(COc2ccccc2)nc2ccccc2c1=O returned SMN2 splice up 0%, Rab9 promoter act -2%, FLuc counter 27µM*, NPC1 promoter act 0%, KinaseGlo FLuc -4% and ELG1 genotox 8%.
For COc1cccc(-c2nnn(CC(=O)N3CCCCC3)n2)c1 the results were Rab9 promoter act 30%, FLuc counter -19%, NPC1 promoter act 12% and ELG1 genotox 12%.
Nc1c(Br)cc2oc(-c3ccccc3)nc2c1Br was read as SMN2 splice up 13µM*, Rab9 promoter act inconclusive, FLuc counter 2.1µM*, NPC1 promoter act 2%, KinaseGlo FLuc -1% and ELG1 genotox inconclusive.
Cc1coc2c(C)c3oc(=O)c(CCC(=O)NCCc4ccc(Cl)cc4)c(C)c3cc12 was read as SMN2 splice up 0% and FLuc counter 4%.
For COc1ccccc1NC(=O)COC(=O)C12CC3CC(CC(Br)(C3)C1)C2 the results were ELG1 genotox 1%.
CCCCCNC(=O)c1ccc2c(c1)ncn2-c1cccc(C)c1 was read as FLuc counter -11%.
Screening CCn1c(=O)cc(SCC(=O)NCc2ccccc2OC)c2ccccc21 returned SMN2 splice up -2% and FLuc counter -5%.
`O=C(Nc1cccc(-c2ccc(N3CCOCC3)nn2)c1)c1ccc(F)cc1F` gave Rab9 promoter act 2.8µM*, FLuc counter 1.1µM*, NPC1 promoter act 2.8µM* and ELG1 genotox inconclusive.
O=C(CCN1C(=O)c2ccccc2C1=O)Nc1nc2ccccc2s1 was read as SMN2 splice up 15%, Rab9 promoter act 1%, FLuc counter 19µM*, NPC1 promoter act 8%, KinaseGlo FLuc 0% and ELG1 genotox 16%.
`COc1ccccc1C(=O)Nc1ccccc1N1CCN(S(C)(=O)=O)CC1` gave SMN2 splice up inconclusive, Rab9 promoter act -1%, FLuc counter 2%, NPC1 promoter act -1%, KinaseGlo FLuc 1% and ELG1 genotox -10%.
Screening N/C(=N\OC(=O)c1cccc(Br)c1)c1ccncc1 returned SMN2 splice up 17%, Rab9 promoter act 20%, FLuc counter 12µM*, NPC1 promoter act 25%, KinaseGlo FLuc -1% and ELG1 genotox inconclusive.
Cn1c(SCC(=O)N2CCOCC2)ncc(C(=O)Nc2ccc(F)cc2)c1=O was read as FLuc counter -10%.
`CC(C)C(Nc1ncnc2c1oc1ccccc12)C(=O)O` (stereo unspecified) gave Rab9 promoter act 1%, FLuc counter -16%, NPC1 promoter act -2% and ELG1 genotox 5%.
Screening CC(C)(C)C1CCc2[nH]c3ccccc3c(=O)c2C1 (stereo unspecified) returned SMN2 splice up -6%, Rab9 promoter act 10%, FLuc counter 6µM*, NPC1 promoter act 20%, KinaseGlo FLuc inconclusive and ELG1 genotox inconclusive.
`COc1ccc(N/C=C/C(=O)c2cc(OC)c(OC)c(OC)c2)cc1` gave Rab9 promoter act -8%, FLuc counter 6µM*, NPC1 promoter act -8% and ELG1 genotox inconclusive.
Cc1ccc(/C=C2\CCC(C3CCCC3)C2=O)cc1 (stereo unspecified) was read as SMN2 splice up 22µM*, Rab9 promoter act 3.5µM*, FLuc counter 0.48µM*, NPC1 promoter act 3.2µM*, KinaseGlo FLuc -7% and ELG1 genotox 9.2µM*.
